Screening data: PubChem BioAssay, several laboratories
The sample as a whole holds a higher share of hits than the screen did.
Autofluor counter: counter-screen for toxin protease inhibitors: compound fluorescence. compound autofluorescence counterscreen, microsphere flow cytometry; stronger effect = higher value. fluorescence intensity (test concentration not listed). 360,000 tested, 3.1% active. AID 624483; in the data active = fluorescence intensity above about 16000; inconclusive = no clear call, values can overlap the other calls
Anthrax LF prot: anthrax lethal factor protease inhibition; P15917; inhibition, % at 10 µM; 360,000 tested, 0.12% active; multiplex microsphere protease cleavage assay, LF; note: plate controls were buffer without enzyme for full effect and enzyme alone for no effect
TcdB inh: inhibitors of Clostridioides difficile toxin B glycohydrolase; 350,000 tested, 0.24% active; TcdB glycohydrolase enzymatic assay, plate reader; inhibition, % at 9.99 µM; P18177; AID 652162; in the data active = inhibition above about 10%
Target sequence (P18177 whole entry, looked up): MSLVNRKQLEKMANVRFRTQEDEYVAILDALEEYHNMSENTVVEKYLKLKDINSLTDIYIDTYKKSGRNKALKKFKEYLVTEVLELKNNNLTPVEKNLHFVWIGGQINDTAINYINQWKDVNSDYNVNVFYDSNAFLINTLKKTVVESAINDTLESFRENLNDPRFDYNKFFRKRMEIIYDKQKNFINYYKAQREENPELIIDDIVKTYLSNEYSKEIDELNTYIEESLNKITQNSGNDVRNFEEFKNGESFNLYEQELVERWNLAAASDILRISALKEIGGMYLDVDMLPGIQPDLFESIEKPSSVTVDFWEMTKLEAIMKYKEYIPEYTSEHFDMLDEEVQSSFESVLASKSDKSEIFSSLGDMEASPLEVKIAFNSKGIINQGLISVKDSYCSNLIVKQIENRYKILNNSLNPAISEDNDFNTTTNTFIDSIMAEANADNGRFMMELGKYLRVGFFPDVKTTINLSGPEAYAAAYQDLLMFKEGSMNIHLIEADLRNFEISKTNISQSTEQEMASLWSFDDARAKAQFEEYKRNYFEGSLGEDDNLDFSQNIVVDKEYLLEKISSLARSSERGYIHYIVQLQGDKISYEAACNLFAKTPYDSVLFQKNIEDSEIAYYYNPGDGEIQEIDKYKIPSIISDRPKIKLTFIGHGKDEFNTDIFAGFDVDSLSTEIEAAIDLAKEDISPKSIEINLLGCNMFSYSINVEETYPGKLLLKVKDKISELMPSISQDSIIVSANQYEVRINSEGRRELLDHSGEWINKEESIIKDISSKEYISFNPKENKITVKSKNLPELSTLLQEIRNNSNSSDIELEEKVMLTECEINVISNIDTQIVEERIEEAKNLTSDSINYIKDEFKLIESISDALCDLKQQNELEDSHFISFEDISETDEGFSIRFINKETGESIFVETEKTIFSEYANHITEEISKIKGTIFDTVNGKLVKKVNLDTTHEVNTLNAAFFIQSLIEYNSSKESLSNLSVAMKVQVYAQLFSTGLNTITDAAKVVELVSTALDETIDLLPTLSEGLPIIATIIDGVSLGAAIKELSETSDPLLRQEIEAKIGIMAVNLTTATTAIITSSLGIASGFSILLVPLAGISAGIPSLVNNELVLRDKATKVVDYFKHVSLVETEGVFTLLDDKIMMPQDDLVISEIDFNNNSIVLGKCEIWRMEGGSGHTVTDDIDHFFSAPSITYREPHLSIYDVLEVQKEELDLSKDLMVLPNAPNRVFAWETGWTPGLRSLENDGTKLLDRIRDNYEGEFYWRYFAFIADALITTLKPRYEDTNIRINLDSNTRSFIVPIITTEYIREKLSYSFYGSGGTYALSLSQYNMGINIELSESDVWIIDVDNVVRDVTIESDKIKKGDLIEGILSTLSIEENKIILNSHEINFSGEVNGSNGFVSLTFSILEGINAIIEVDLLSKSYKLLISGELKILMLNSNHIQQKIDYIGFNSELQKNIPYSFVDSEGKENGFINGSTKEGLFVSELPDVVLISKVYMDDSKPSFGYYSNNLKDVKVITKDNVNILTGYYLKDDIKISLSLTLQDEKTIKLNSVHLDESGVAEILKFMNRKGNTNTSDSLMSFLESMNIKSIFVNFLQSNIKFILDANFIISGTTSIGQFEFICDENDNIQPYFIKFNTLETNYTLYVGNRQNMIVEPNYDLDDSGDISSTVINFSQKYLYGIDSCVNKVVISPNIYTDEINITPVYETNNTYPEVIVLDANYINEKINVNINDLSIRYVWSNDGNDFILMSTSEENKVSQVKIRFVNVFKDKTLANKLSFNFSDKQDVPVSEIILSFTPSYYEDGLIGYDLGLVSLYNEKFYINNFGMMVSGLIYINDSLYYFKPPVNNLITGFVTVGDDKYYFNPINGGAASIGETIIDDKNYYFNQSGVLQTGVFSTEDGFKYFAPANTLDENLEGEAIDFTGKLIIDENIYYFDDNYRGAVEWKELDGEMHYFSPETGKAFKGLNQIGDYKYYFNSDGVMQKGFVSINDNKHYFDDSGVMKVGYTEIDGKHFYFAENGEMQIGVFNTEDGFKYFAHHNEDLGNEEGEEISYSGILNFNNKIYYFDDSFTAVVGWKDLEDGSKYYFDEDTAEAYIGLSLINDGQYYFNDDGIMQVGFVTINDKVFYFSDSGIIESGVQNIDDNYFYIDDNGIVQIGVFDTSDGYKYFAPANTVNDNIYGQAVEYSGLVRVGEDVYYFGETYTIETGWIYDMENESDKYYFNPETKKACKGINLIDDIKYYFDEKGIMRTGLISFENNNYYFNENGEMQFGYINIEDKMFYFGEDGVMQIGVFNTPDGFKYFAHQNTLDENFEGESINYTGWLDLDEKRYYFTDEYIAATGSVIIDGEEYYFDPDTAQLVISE
BoNT A protease: inhibitors of Botulinum neurotoxin A light chain protease; multiplex microsphere protease substrate cleavage, flow cytometry; inhibition, % at 10 µM; 360,000 tested, 0.17% active; AID 588499; note: plate controls were buffer without enzyme for full effect and enzyme alone for no effect
BoNT-F LC inh: blocks Botulinum neurotoxin F light chain protease. Multiplex microsphere protease cleavage assay, flow cytometry. inhibition, % at 10 µM. 360,000 tested, 0.22% active. AID 588497; in the data active = inhibition above about 35%, passing the limit was not always enough; inconclusive = no clear call, values can overlap the other calls; note: plate controls were buffer without enzyme for full effect and enzyme alone for no effect
BoNT-A LC CP1: inhibitors of Botulinum neurotoxin A light chain protease; AID 602139; multiplex microsphere protease assay, flow cytometry; shares compounds with BoNT-F LC inh; 720 tested, 3% active; inhibition, % at 10 µM; in the data active = inhibition above about 32%
BoNT-F LC CP1: inhibitors of Botulinum neurotoxin F light chain protease; 720 tested, under 10 active; inhibition, % at 10 µM; shares compounds with BoNT-F LC inh; multiplex microsphere protease cleavage assay, flow cytometry; call rule not given here
LF protease CP1: Bacillus anthracis lethal factor protease inhibition; inhibition, % at 10 µM; 720 tested, under 10 active; shares compounds with BoNT-F LC inh; multiplex microsphere protease cleavage assay, LF; call rule not given here
* hit, by the source's call; u = inconclusive; x = not tested or not shown. Cut-off read from the data, not from the text of the source, unless noted: active = inhibition above about 30%; inconclusive = no clear call, values can overlap the other calls; inactive = below that.

SMILES | Autofluor counter | Anthrax LF prot | TcdB inh | BoNT A protease | BoNT-F LC inh | BoNT-A LC CP1 | BoNT-F LC CP1 | LF protease CP1
Cn1c(=O)c2cc3ccccc3nc2n(C)c1=O | 4208 | 30* | 0 | -1 | u | 0 | -1 | 2
O=C(C[C@H]1CC[C@@H](NC(=O)c2cnccn2)[C@@H](CO)O1)NCc1ccccc1F | x | x | 0 | x | x | x | x | x
C[C@@H]1CN([C@@H](C)CO)C(=O)c2cc(-c3cccc(F)c3)cnc2O[C@@H]1CN(C)CC1CCOCC1 | x | x | 1 | x | x | x | x | x
O=C1O[C@@H](c2ccccc2)[C@@H](c2ccccc2)N2[C@@H](c3ccc(O)cc3)[C@]3(C(=O)Nc4ccc(C#CC5=CCCCC5)cc43)[C@@H](C(=O)N3CCCCCCC3)[C@H]12 | x | x | -1 | x | x | x | x | x
O=C(NC1CCCC1)C(c1cccnc1)N(Cc1ccccc1)C(=O)c1csnn1 (stereo unspecified) | 3682 | 6 | 0 | 1 | 43* | 0 | 0 | 1
C[C@H](CO)N1C[C@H](C)[C@H](CN(C)C(=O)CN(C)C)Oc2ncc(C#Cc3ccncc3)cc2C1=O | x | x | -1 | x | x | x | x | x
COCC(=O)N1CC2(C1)[C@H](c1ccccc1)[C@@H](CO)N2C(=O)c1ccccc1 | x | x | 1 | x | x | x | x | x
Cc1cc([N+](=O)[O-])nn1Cc1ccccc1F | 2525 | 1 | x | 0 | 35* | 0 | 0 | 1
CCC(C)NC(=O)c1c(N)n(Cc2ccc3c(c2)OCO3)c2nc3ccccc3nc12 (stereo unspecified) | 4797 | 14 | x | 30* | -14 | 4 | -6 | -4
COc1ccc(C(=O)NCCn2ccc3ccccc32)c(OC)c1 | 10678 | 14 | 2 | 9 | -1 | 0 | 0 | 6
CCCCNCCOCCOc1ccc(C)cc1[N+](=O)[O-] | u | u | x | 22 | 46* | 2 | 1 | 1
O=C(C1=C[C@H](c2csc3ccccc23)C[C@H](OCCCCO)O1)N1CCCCCCC1 | x | x | 0 | x | x | x | x | x
C[C@@H]1CN([C@H](C)CO)C(=O)c2cc(NC(=O)C3CCCCC3)ccc2O[C@H]1CN(C)Cc1ccc(C(=O)O)cc1 | x | x | -2 | x | x | x | x | x
C[C@H](NC(=O)[C@H]1[C@H](CO)[C@H]2Cn3c(cccc3=O)[C@@H]1N2Cc1ccccc1)c1ccccc1 | x | x | 0 | x | x | x | x | x
COc1ccc(S(=O)(=O)N2CCC(C(=O)c3ccc4c(c3)OCCO4)CC2)cc1 | 9619 | 0 | x | 1 | 4 | x | x | x
Cc1ccccc1S(=O)(=O)N1CC(=O)N2[C@H](CO)[C@@H](c3ccc(C#CC4CC4)cc3)[C@H]2C1 | x | x | -3 | x | x | x | x | x
CC1(C)CC(NC(=O)c2cccc([N+](=O)[O-])c2)CC(C)(C)N1 | 3713 | 30* | 2 | 0 | 1 | 0 | -6 | -3
C[C@@H]1CN([C@H](C)CO)S(=O)(=O)c2ccc(C#CC(C)(C)O)cc2O[C@H]1CN(C)C | x | x | 0 | x | x | x | x | x
Cc1cc(C(=O)CSc2nnc(-c3ccncc3)n2-c2ccccc2)c(C)n1C | 5848 | -21 | x | 0 | -5 | x | x | x
Cc1nnc(SCC(=O)Nc2ccc(N3CCOCC3)cc2)o1 | 3798 | 0 | x | 1 | 42* | -1 | -2 | 2
COc1cccc(S(=O)(=O)N[C@H]2CC[C@H](CCn3cc(-c4ccccc4OC)nn3)O[C@@H]2CO)c1 | x | x | 1 | x | x | x | x | x
O=C(NCc1ccco1)c1ccc(S(=O)(=O)c2cccc(S(=O)(=O)N3CCOCC3)c2)cc1 | 7881 | 6 | x | 23 | 38* | 1 | -2 | -2
CCn1c(SCc2ccccc2)nnc1C1CCN(S(=O)(=O)c2ccc(OC)cc2)CC1 | 3835 | -1 | x | 0 | 35* | -1 | -4 | 3
O=C(O)CCC(=O)N1CCN(c2nc(-c3ccccc3)c3ccccc3n2)CC1 | 3212 | -6 | 1 | -2 | 10 | x | x | x
Cc1ccc(NC(=O)CN(C)C(=O)c2ccccc2OCc2c(C)noc2C)cc1 | u | u | 2 | 89* | u | 0 | 0 | -2
SMILES | Autofluor counter | Anthrax LF prot | TcdB inh | BoNT A protease | BoNT-F LC inh | BoNT-A LC CP1 | BoNT-F LC CP1 | LF protease CP1
Cc1ccc(-n2c(C)cc3c2CC(C)(C)CC3=O)cc1C | 10257 | -2 | x | -1 | -2 | x | x | x
O=C(C[C@H]1C=C[C@H](NS(=O)(=O)c2ccc(F)cc2)[C@H](CO)O1)NCc1ccccc1F | x | x | 0 | x | x | x | x | x
O=C(C[C@H]1C=C[C@H](NC(=O)c2ccncc2)[C@H](CO)O1)NCCc1ccncc1 | x | x | 0 | x | x | x | x | x
COc1ccc(N2C(=O)CC(N3CCN(c4ccccc4)CC3)C2=O)cc1 (stereo unspecified) | 4085 | 1 | 0 | 0 | u | x | x | x
O=C(Nc1nccs1)C1CCCN1S(=O)(=O)c1ccc(Cl)cc1 (stereo unspecified) | 11397 | -1 | 2 | 0 | -2 | x | x | x
COc1cc2c(cc1OC)C(C)N(S(=O)(=O)c1cccs1)CC2 (stereo unspecified) | 3519 | 32* | 1 | 6 | -7 | 1 | -2 | -1
CN(C)CCN(CC1CCCN(Cc2ccccc2F)C1)C(=O)c1ccc(Cl)cc1 (stereo unspecified) | 3527 | 9 | -11 | 2 | 44* | 0 | -4 | 0
C[C@@H]1CN([C@@H](C)CO)C(=O)c2cccc(NC(=O)c3cnccn3)c2O[C@@H]1CN(C)S(C)(=O)=O | x | x | 3 | x | x | x | x | x
CCC1=Nc2ccccc2-c2nnc(SC)nc2O1 | 4512 | -8 | x | 2 | 34 | 0 | -4 | -7
CN1CCN(C(=O)C[C@H]2C=C[C@@H](NC(=O)Cc3ccccn3)[C@H](CO)O2)CC1 | x | x | 0 | x | x | x | x | x
Cc1ccc(C(=O)N(CCC2=CCCCC2)c2c(N)n(Cc3ccccc3)c(=O)[nH]c2=O)o1 | 5952 | u | 1 | 31* | -5 | -2 | -10 | 2
CO[C@@H]1CN(C)C(=O)c2ccc(NC(C)=O)cc2OC[C@H](C)N(C(=O)C2CCCCC2)C[C@@H]1C | x | x | 1 | x | x | x | x | x
Cc1ccc(-n2cc3c(-c4cccc(Br)c4)nnc(C)c3n2)cc1 | 38801* | u | x | u | 63* | 5 | 28 | 0
O=C(CN1CCOCC1)NCCc1ccccc1 | 3531 | 31* | 1 | -1 | 7 | 0 | 0 | -1
CCCCCC(=O)Nc1ccc(S(=O)(=O)Nc2cc(OC)nc(OC)n2)cc1 | 3600 | -2 | 0 | 2 | 39* | -1 | -2 | 2
Clc1cccc(OCc2nc(-c3ccncc3)no2)c1 | 2544 | -2 | 1 | 4 | 44* | 1 | -5 | 1
Clc1ccc(-c2nc(N3CCCCC3)nc3ccccc23)cc1 | 10695 | 16 | x | 32* | 59* | 11 | -1 | 2
Cc1cc(C)n(-c2nnc(NC34CC5CC(CC(C5)C3)C4)nn2)n1 | 2849 | 20 | x | 52* | 11 | 16 | -6 | 21
CCS(=O)(=O)Nc1ccc2c(c1)C(=O)N(C)C[C@H](OC)[C@@H](C)CN(C(=O)C1CC1)[C@H](C)CO2 | x | x | 0 | x | x | x | x | x
COc1ccccc1Cn1c(C)nc2ccccc21 | 4417 | -12 | 2 | 1 | 39* | -1 | -2 | -1
